Consider eight compounds from PubChem BioAssay (NCI).

Some test systems named below: SK-MEL-2 melanoma; EKVX NSCLC; SN12C renal; UO-31 renal; TK-10 renal; ACHN renal; CAKI-1 renal; A498 renal; CCRF-CEM leukemia; MOLT-4 leukemia; SR leukemia; RPMI-8226 leukemia; OVCAR-8 ovarian; OVCAR-5 ovarian; OVCAR-4 ovarian; SK-OV-3 ovarian; IGROV1 ovarian; OVCAR-3 ovarian; HS 578T breast; NCI/ADR-RES ovarian.
Holding throughout (assay): NCI-60 one-dose screen, 48 h (100 = growth as untreated, 0 = no growth, -100 = all killed)
Holding throughout (conditions): 10 µM unless noted

The structures appear in SMILES notation. Several values for one entry are separate records, joined by “and”; a condition that tells them apart may be missing. Equal entries are not always repeated. About 83,000 compounds went through this panel and 20% of them were active in at least one assay; those are over-represented in the sample as a whole.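 Activity criterion: percent growth below 10, measured after cells in 96-well plates were exposed to a single compound concentration for 48 hours.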 Values without a mark were called inactive. Activity calls are given as the source filed them.

As to `Cc1ccc(NC(=O)N/N=C/c2c[nH]c3ccccc23)c(C)c1`, the growth in the assay with SK-MEL-2 melanoma is 20.5%; in the assay on EKVX NSCLC it was 34.7%; in the assay with SN12C renal, 15.9%; with UO-31 renal, 26.6%; in the assay with TK-10 renal it was 30.5%; in the assay with ACHN renal, 22.8%. The growth in the assay with CAKI-1 renal was 29.1%; in the assay on A498 renal, 55.7%; in the assay on CCRF-CEM leukemia, 10%; in the assay on MOLT-4 leukemia, 6.25% (active); with SR leukemia it was 12.3%; in the assay with RPMI-8226 leukemia it was 9.67% (active). Besides, the growth was -23.7% (active) in the assay with OVCAR-8 ovarian; 15.5% with OVCAR-5 ovarian; 47.3% in the assay on OVCAR-4 ovarian; 21.8% in the assay on SK-OV-3 ovarian; 22.3% in the assay on IGROV1 ovarian; -33.2% (active) in the assay with OVCAR-3 ovarian. Further, the growth in the assay with HS 578T breast is 20.4%; with NCI/ADR-RES ovarian, 3.88% (active).
In the case of `COc1ccc(/C=C/c2nc3ccccc3n3c(-c4cccc([N+](=O)[O-])c4)nnc23)cc1`, the growth in the assay with SK-MEL-2 melanoma was -60.3% (active); in the assay on EKVX NSCLC, -52% (active); with SN12C renal, -72.2% (active); in the assay with UO-31 renal it was -90.3% (active); in the assay on TK-10 renal it was -47.3% (active); in the assay with ACHN renal, -97.5% (active). Further, the growth was -91.1% (active) with CAKI-1 renal; 75.7% in the assay with A498 renal; -14.9% (active) in the assay with CCRF-CEM leukemia; -36.5% (active) in the assay on MOLT-4 leukemia; -33.3% (active) in the assay with SR leukemia; -18.3% (active) with RPMI-8226 leukemia. Moreover, the growth in the assay with OVCAR-8 ovarian is -43.6% (active); with OVCAR-5 ovarian, -59.9% (active); in the assay with OVCAR-4 ovarian, -14.6% (active); in the assay on SK-OV-3 ovarian it was 25.6%; with IGROV1 ovarian, -69% (active); in the assay with OVCAR-3 ovarian, -77.4% (active). In addition, the growth with HS 578T breast is 12%; with NCI/ADR-RES ovarian, -27% (active).
For the compound `COc1cc(CNC(=O)C[C@H](C)CCC=C(C)C)ccc1OCc1cn(-c2ccccc2Cl)nn1`, the growth was 53.3% in the assay on SK-MEL-2 melanoma; 54% in the assay on EKVX NSCLC; 69.6% in the assay with SN12C renal; 30.3% in the assay on UO-31 renal; 93.1% with TK-10 renal; 67.6% in the assay with ACHN renal. The growth in the assay with CAKI-1 renal is 46.3%; in the assay on A498 renal, 107%; with CCRF-CEM leukemia, 40.1%; with MOLT-4 leukemia, 16.3%; in the assay on SR leukemia it was 48.5%; in the assay on RPMI-8226 leukemia, 47.6%. For the same compound, the growth in the assay with OVCAR-8 ovarian was 49.8%; in the assay with OVCAR-5 ovarian it was 93.1%; with OVCAR-4 ovarian, 33.3%; with SK-OV-3 ovarian it was 83%; in the assay with IGROV1 ovarian, 87.1%; in the assay on OVCAR-3 ovarian it was 83.6%. The growth with HS 578T breast is 81%; with NCI/ADR-RES ovarian, 24%.
Take `CC[C@@]12CC(C(=O)OC)=C3Nc4cc5c(cc4[C@@]34CCN(C[C@H]3O[C@H]31)[C@@H]24)[C@@H]1[C@H](O5)[C@@H](O)[C@@]2(CC)CC(C(=O)OC)=C3Nc4cc(O)ccc4[C@@]34CCN1[C@@H]24`: the growth is -70.4% (active) in the assay on SK-MEL-2 melanoma; -14.9% (active) with EKVX NSCLC; -16.8% (active) with SN12C renal; -66.2% (active) with UO-31 renal; -41.1% (active) with TK-10 renal; -26.4% (active) in the assay on ACHN renal. The growth is -55.8% (active) in the assay on CAKI-1 renal; -77.1% (active) with A498 renal; 2.67% (active) with CCRF-CEM leukemia; -15.9% (active) in the assay on MOLT-4 leukemia; -29.6% (active) with SR leukemia; -9.59% (active) with RPMI-8226 leukemia. The growth was 2.33% (active) with OVCAR-8 ovarian; -74.7% (active) in the assay on OVCAR-5 ovarian; -39% (active) in the assay with OVCAR-4 ovarian; -32.4% (active) in the assay on SK-OV-3 ovarian; -65.8% (active) in the assay on IGROV1 ovarian; -15.7% (active) with OVCAR-3 ovarian. In addition, the results for the growth with HS 578T breast and in the assay on NCI/ADR-RES ovarian were 6.27% (active) and 6.74% (active), respectively.
For `Cc1ccc(N=Nc2c(N)nn3c(-c4cc5ccccc5oc4=O)ccnc23)cc1`, the growth is 61.5% in the assay on SK-MEL-2 melanoma; 49.2% in the assay on EKVX NSCLC; 48.2% in the assay on SN12C renal; 53.8% in the assay with UO-31 renal; 57.9% with TK-10 renal; 34.9% with ACHN renal. The growth was 57.1% in the assay with CAKI-1 renal; 150% in the assay on A498 renal; 70.2% in the assay with CCRF-CEM leukemia; 39% in the assay with MOLT-4 leukemia; 75.7% with SR leukemia; 9.76% (active) with RPMI-8226 leukemia. For the same compound, the growth in the assay on OVCAR-8 ovarian was 51.4%; in the assay on OVCAR-5 ovarian, 54.6%; in the assay on OVCAR-4 ovarian, 77.9%; in the assay with SK-OV-3 ovarian it was 99.9%; in the assay on IGROV1 ovarian, 32.4%; in the assay with OVCAR-3 ovarian, 37.4%. The growth in the assay on HS 578T breast was 62.6%; with NCI/ADR-RES ovarian it was 27%.
`CSc1ccc(OCc2nc3ccccc3n2-c2cccc(NS(C)(=O)=O)c2)cc1`: the growth is 104% and 107% with SK-MEL-2 melanoma; 103% and 81.3% with EKVX NSCLC; 118% and 96.6% with SN12C renal; 59.5% and 78.4% in the assay with UO-31 renal; 118% and 128% in the assay on TK-10 renal; 90.8% and 94.9% in the assay with ACHN renal. The growth was 76.7% and 85% in the assay with CAKI-1 renal; 137% and 153% with A498 renal; 96.7% and 98.6% with CCRF-CEM leukemia; 96.7% and 97.4% with MOLT-4 leukemia; 82.6% and 89.5% in the assay with SR leukemia; 93.7% and 91.1% in the assay on RPMI-8226 leukemia. Also, the growth in the assay on OVCAR-8 ovarian was 99.5% and 88.4%; in the assay on OVCAR-5 ovarian it was 130% and 117%; with OVCAR-4 ovarian, 93.8% and 69.4%; with SK-OV-3 ovarian it was 110% and 83.5%; with IGROV1 ovarian, 95.3% and 82.8%; in the assay on OVCAR-3 ovarian, 118%. Also, the growth was 80.9% and 65% with HS 578T breast; 96.5% and 79.7% in the assay on NCI/ADR-RES ovarian.
`O=C(COc1ccc(/C=C2/C(=O)Nc3ccc(Cl)cc32)cc1)Nc1ccc(Br)cc1`: the growth in the assay with SK-MEL-2 melanoma was 16.3%; with EKVX NSCLC, -27.8% (active); in the assay with SN12C renal, -80.6% (active); in the assay on UO-31 renal, -73.7% (active); in the assay with TK-10 renal, -65.4% (active); in the assay with ACHN renal it was -82.9% (active). Also, the growth in the assay with CAKI-1 renal is -73% (active); in the assay with A498 renal, -51% (active); with CCRF-CEM leukemia, -23.9% (active); in the assay with MOLT-4 leukemia, -46.5% (active); in the assay with SR leukemia it was -35.7% (active); with RPMI-8226 leukemia, 14%. For the same compound, the growth with OVCAR-8 ovarian was -44.4% (active); in the assay with OVCAR-5 ovarian, 3.15% (active); in the assay with OVCAR-4 ovarian, -54% (active); in the assay on SK-OV-3 ovarian it was -57.8% (active); with IGROV1 ovarian, -22.2% (active); in the assay on OVCAR-3 ovarian it was -64.8% (active). Besides, the growth in the assay on HS 578T breast is -14.2% (active); in the assay on NCI/ADR-RES ovarian it was -34% (active).
As to `COc1cncc(-c2ccc3ncnc(N4CCc5ccc(Cl)cc54)c3c2)c1`, the growth in the assay on SK-MEL-2 melanoma is 30.6%; with EKVX NSCLC, -29.3% (active); in the assay on SN12C renal, 20.3%; in the assay with UO-31 renal, 1.93% (active); with TK-10 renal it was 8.96% (active); in the assay with ACHN renal it was 10.5%. The growth with CAKI-1 renal was 8.52% (active); in the assay on A498 renal, 33.2%; in the assay on CCRF-CEM leukemia, -1.98% (active); in the assay on MOLT-4 leukemia it was 4.34% (active); in the assay with SR leukemia, 3.37% (active); in the assay on RPMI-8226 leukemia it was -21.2% (active). Moreover, the growth in the assay on OVCAR-8 ovarian was 39.4%; with OVCAR-5 ovarian, 30%; with OVCAR-4 ovarian, 32%; in the assay with SK-OV-3 ovarian, 27.4%; with IGROV1 ovarian, -63.4% (active); in the assay with OVCAR-3 ovarian, 55.4%. In addition, the growth is 20.1% with HS 578T breast and 1.41% (active) in the assay with NCI/ADR-RES ovarian.
